The values below come from the supplement of paper PMC9446081.

Molecules are shown by their SMILES. The campaign covered roughly 39,000 compounds. About 220 (0.56%) showed activity. The sample holds actives, similar compounds and a random draw of the others, so the mix is not that of the screen.
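Note: Wild-type cells incubated without shaking, value is the mean of two biological replicates.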

The test system of this assay is Escherichia coli K-12 BW25113. Put plainly: relative growth (OD600 normalised to plate interquartile mean) (fraction); higher = less growth inhibition, active = 0.2 or less. The following applies: 50 µM; LB; incubation time: overnight (16-24 h).
For `C[C@@H]1CN([C@@H](C)CO)S(=O)(=O)c2ccc(Br)cc2O[C@@H]1CN(C)S(=O)(=O)c1ccc(F)cc1`, the relative growth is 1.04 (inactive).
Take `O=C(OC(C(F)(F)F)C(F)(F)F)N1CCN(Cc2ccc(C(F)(F)F)cc2N2CCCC2)CC1`: the relative growth is 0.994 (inactive).
For the molecule `Cc1cc(=O)c(C(=O)N[C@@H](C(=O)N[C@@H]2C(=O)N3C(C(=O)O)=C(CSc4nnnn4C)CS[C@H]23)c2ccc(O)cc2)c[nH]1`, the relative growth was 0.0389 (active).
As for `COC(=O)C(=C1OC(=O)C(c2ccccc2)=C1O)c1ccccc1`, the relative growth is 0.951 (inactive).
For `CCN1CCN(c2ccc(Nc3cc(N(C)C(=O)Nc4c(Cl)c(OC)cc(OC)c4Cl)ncn3)cc2)CC1`, the relative growth was 0.975 (inactive).
For the molecule `C[C@H](CO)N1C[C@H](C)[C@H](CN(C)S(=O)(=O)c2ccccc2)Oc2ccc(NC(=O)C3CC3)cc2CC1=O`, the relative growth is 1 (inactive).
`CC[N+](C)(CC)Cc1ccccc1`: the relative growth was 0.993 (inactive).
For `C[C@@H]1CN([C@H](C)CO)C(=O)c2cccc(NC(=O)C3CC3)c2O[C@@H]1CN(C)S(=O)(=O)c1ccccc1`, the relative growth is 1.01 (inactive).
In the case of `O=C([O-])CCC(=O)OCC(NC(=O)C(Cl)Cl)C(O)c1ccc([N+](=O)[O-])cc1.[Na+]` (stereo not given), the relative growth is 0.0517 (active).
On to `O=C1CN(/N=C/c2ccc([N+](=O)[O-])o2)C(=O)N1`, for which the relative growth is 0.031 (active).
`CC1(C)S[C@@H]2[C@H](NC(=O)[C@H](NC(=O)N3CCNC3=O)c3ccccc3)C(=O)N2[C@H]1C(=O)O`: the relative growth is 0.0984 (active).
The figure for `C[C@H](CO)N1C[C@H](C)[C@@H](CN(C)C(=O)Nc2ccc(C(F)(F)F)cc2)Oc2ccc(NS(=O)(=O)c3ccc(Cl)cc3)cc2CC1=O` is 0.982 (inactive); for `COc1ccc(NC(=O)Nc2ccc3c(c2)C(=O)N([C@H](C)CO)C[C@@H](C)[C@@H](CN(C)CC2CCCCC2)OCCCC[C@@H](C)O3)cc1` it is 0.984 (inactive); for `C[C@H](CO)N1C[C@H](C)[C@@H](CN(C)S(C)(=O)=O)Oc2c(NC(=O)Nc3ccc4c(c3)OCO4)cccc2C1=O` it is 0.991 (inactive).
Regarding `Cc1cc(-c2ccccc2)nc(-c2ccccc2)c1C`, the relative growth is 0.937 (inactive).
As for `COc1ccc(CN(C)C[C@@H]2Oc3c(NC(=O)c4cc(C)nn4C)cccc3C(=O)N([C@@H](C)CO)C[C@H]2C)cc1`, the relative growth is 0.957 (inactive).
Consider `NCC1CCC(N)C(OC2C(N)CC(N)C(OC3OC(CO)C(O)C(N)C3O)C2O)O1` (stereo not given), for which the relative growth is 0.947 (inactive).
For `C[C@@H]1CN([C@@H](C)CO)C(=O)c2cc(NC(=O)C3CCCCC3)ccc2O[C@@H]1CN(C)C(=O)Nc1cccc2ccccc12`, the relative growth is 1.01 (inactive).
As for `Cl.O=C(O)c1cn(-c2ccc(F)cc2)c2cc(N3CCNCC3)c(F)cc2c1=O`, the relative growth was 0.0456 (active).
In the case of `CC(C)NC(=O)N(C)C[C@@H]1Oc2c(NC(=O)C3CCOCC3)cccc2C(=O)N([C@@H](C)CO)C[C@H]1C`, the relative growth was 0.977 (inactive).
For the molecule `O=C(C[C@H]1CC[C@H]2[C@@H](COC[C@@H](O)CN2S(=O)(=O)c2ccccc2)O1)N1CCOCC1`, the relative growth was 0.964 (inactive).
Turning to `C[C@@H]1CN([C@@H](C)CO)C(=O)c2cc(N(C)C)ccc2O[C@@H](C)CCCCO[C@@H]1CN(C)C(=O)Nc1ccc(C(F)(F)F)cc1`, the relative growth was 0.928 (inactive).
For `O=C(NO)c1ccc(C(=O)N/N=C/[C@H](O)[C@@H](O)[C@H](O[C@@H]2O[C@H](CO)[C@H](O)[C@H](O)[C@H]2O)[C@H](O)CO)cc1`, the relative growth was 0.996 (inactive).
To `C=CC1=C(C(=O)O)N2C(=O)[C@@H](NC(=O)/C(=N\OCC(=O)O)c3csc(N)n3)[C@H]2SC1` belongs 0.0479 (active); to `C[C@H]1CN([C@@H](C)CO)S(=O)(=O)c2ccc(C3=CCCC3)cc2O[C@@H]1CN(C)S(=O)(=O)c1ccc(F)cc1`, 1.02 (inactive); to `NC(=O)NN=Cc1ccc([N+](=O)[O-])o1`, 0.0474 (active).
As for `N[C@@H]1CC[C@@H](c2ccc(Cl)c(Cl)c2)c2ccccc21`, the relative growth is 0.0794 (active).
For `C[C@H](CO)N1C[C@H](C)[C@H](CN(C)C(=O)Nc2ccc(C(F)(F)F)cc2)Oc2ccc(NC(=O)CCCCCC(=O)Nc3ccccc3N)cc2C1=O`, the relative growth is 0.925 (inactive).
Consider `COc1ccc(Cc2nn[nH]n2)cc1`, for which the relative growth is 1 (inactive).
`Cc1noc(C)c1S(=O)(=O)N(C)C[C@@H]1Oc2ccc(NC(=O)Cc3cn(C)c4ccccc34)cc2CC(=O)N([C@H](C)CO)C[C@@H]1C`: the relative growth is 1.01 (inactive).
In the case of `O=C(NCO)c1ccc([N+](=O)[O-])cc1`, the relative growth was 1.02 (inactive).
To `COc1ccc(S(=O)(=O)N(C)C[C@H]2OCCCC[C@@H](C)Oc3ccc(NC(=O)Nc4ccc(F)cc4)cc3C(=O)N([C@H](C)CO)C[C@@H]2C)cc1` belongs 1.07 (inactive); to `COCC#Cc1ccc2c(c1)O[C@H](CN(C)C(=O)C1CCOCC1)[C@H](C)CN([C@@H](C)CO)S2(=O)=O`, 1.01 (inactive); to `CC(C)NC(=O)Nc1ccc2c(c1)C(=O)N([C@H](C)CO)C[C@H](C)[C@@H](CN(C)CC1CCCCC1)OCCCC[C@@H](C)O2`, 0.975 (inactive).
For the molecule `COC(=O)[C@H](Cc1ccc(N=[N+]=[N-])cc1)N1CC2=C[C@@H](C3CC3)n3c(=O)n(C)c(=O)n3[C@H]2[C@@H]1[C@@H](O)Cc1ccccc1`, the relative growth was 0.989 (inactive).
For `Cc1ccc(S(=O)(=O)Nc2ccc3c(c2)C(=O)N([C@@H](C)CO)C[C@@H](C)[C@H](CN(C)C(=O)CCC(F)(F)F)OCCCC[C@H](C)O3)cc1`, the relative growth was 0.979 (inactive).
For the molecule `Cc1noc(C)c1S(=O)(=O)Nc1ccc2c(c1)C(=O)N([C@H](C)CO)C[C@@H](C)[C@@H](CN(C)S(=O)(=O)c1cccs1)O2`, the relative growth is 0.998 (inactive).
To `COCCOC(=O)N1C(=O)[C@@]2(c3cc(C#CCCO)ccc31)[C@H](C(=O)Nc1nc3ccccc3s1)[C@H]1C(=O)O[C@H](c3ccccc3)[C@H](c3ccccc3)N1[C@@H]2c1ccc(O)cc1` belongs 1.02 (inactive); to `Oc1c(Cl)cc(Cl)c2cccnc12`, 0.111 (active).
To `COc1ccc(S(=O)(=O)Nc2ccc3c(c2)C(=O)N([C@@H](C)CO)C[C@H](C)[C@H](CN(C)S(=O)(=O)c2ccc(C)cc2)O3)cc1` belongs 1.01 (inactive).
